D1 PAM: human D1 dopamine receptor positive modulation | AID 504651 | potentiation, % at 10 µM | HEK293 TREx D1 cells, calcium flux, dopamine EC20 potentiation | 360,000 compounds, 0.036% hits; in the data active = potentiation above about 30%; also: 0% is about no effect
Target sequence (P21728 whole entry, looked up): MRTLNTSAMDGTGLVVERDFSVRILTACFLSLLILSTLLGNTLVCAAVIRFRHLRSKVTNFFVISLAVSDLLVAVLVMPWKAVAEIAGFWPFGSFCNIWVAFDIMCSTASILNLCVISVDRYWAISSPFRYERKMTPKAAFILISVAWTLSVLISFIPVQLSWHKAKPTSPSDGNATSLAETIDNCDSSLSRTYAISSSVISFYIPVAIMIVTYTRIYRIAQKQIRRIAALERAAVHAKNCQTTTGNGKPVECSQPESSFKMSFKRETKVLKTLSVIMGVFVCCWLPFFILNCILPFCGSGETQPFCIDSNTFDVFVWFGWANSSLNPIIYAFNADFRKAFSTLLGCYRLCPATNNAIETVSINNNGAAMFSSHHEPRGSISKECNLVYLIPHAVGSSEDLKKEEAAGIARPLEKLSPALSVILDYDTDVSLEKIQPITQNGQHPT
DRD3 antagonist: D3 dopamine receptor (human) antagonism; max response, negative = inhibition, %; AID 652054; 360,000 compounds, 2.5% hits; P35462; D3R cells, DiscoveRx beta-arrestin luminescence, antagonist mode; active compounds read low; in the data active = max response below about -50%; inconclusive = no clear call, values can overlap the other calls; also: % is scaled to controls: 0 for no effect and ±100 for the full control effect
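Cells expressing the human receptor were seeded at 1500 cells/well, incubated overnight at 37 degrees C in 5% CO2, then exposed to library compounds with dopamine controls for 90 minutes at 37 degrees C before luminescent detection.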
DRD3 agonist: agonists of human D3 dopamine receptor. D3R DiscoveRx beta-arrestin cells, luminescence, 90 min. max activation, %. 410,000 compounds, 0.58% hits; in the data active = max activation above about 30%; also: 0% is about no effect
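Agonist-mode cell screen: cells plated at 1500/well and incubated overnight at 37 °C, then exposed to library compounds for 90 min at 37 °C. Detection reagent was added for 30–60 min at room temperature, and luminescence was read.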
D1 antagonist: blocks dopamine activation of the human D1 receptor; P21728; HEK293 TREx D1 cells, calcium flux, dopamine EC80; active compounds read low; activity change, negative = inhibition, % at 10 µM; 360,000 compounds, 3.2% hits; in the data active = activity change below about -30%; also: % is scaled to controls: 0 for no effect and ±100 for the full control effect
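Tetracycline-induced HEK293 Trex D1 cells, force-coupled to calcium, dye-loaded; compounds added and read 180 s, then EC80 dopamine added and calcium flux tracked kinetically another 180 s.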
D1 ag: activates the human D1 dopamine receptor. 360,000 compounds, 1% hits. HEK293 T-REx D1 cells, calcium flux, agonist mode. P21728. activation, % at 2 µM. AID 504660; in the data active = activation above about 30%; also: 0% is about no effect
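Inducible HEK293 T-REx D1 cells, force-coupled to calcium signalling, were plated at 4000 cells/well with tetracycline and held overnight at 30 C. After no-wash calcium dye loading, compound-evoked calcium rise over 180 s flagged agonists.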
An asterisk follows results filed as active; ? = inconclusive; . = not tested or not shown. Compounds with a hit are over-represented: about 6.1% of the library has one in this group of screens.

SMILES | D1 PAM | DRD3 antagonist | DRD3 agonist | D1 antagonist | D1 ag
CCOc1ccc(-c2cc(CCCC(=O)NCCc3ccc(OCC)c(OCC)c3)no2)cc1 | -4.5 | . | 7.6 | -32.7* | 8.6
COc1ccc(OC)c(NC2=NC3(CCCCC3)N=C(N)N2)c1 | -22.6 | -55.2* | 0.2 | -53.6* | 0.9
Cc1ccccc1N=Nc1c(C)[nH]n(-c2ccccc2)c1=O | -6.3 | 1.1 | 1.0 | -0.1 | 0.6
NC(=O)n1c(O)c(C(=O)c2cccs2)c2cc(Cl)ccc21 | . | . | -7.5 | . | .
CCN(CC)C(=O)CS(=O)(=O)CC(=O)Nc1cc(OCCOC)c(Cl)cc1Cl | 1.1 | 3.0 | 6.9 | -54.8* | 1.2
Cc1ccc(C)c(-c2cc(C(=O)Nc3nccs3)c3ccccc3n2)c1 | -6.6 | 5.4 | 32.1* | -10.4 | 2.1
C[C@@H]1CN([C@H](C)CO)C(=O)CCCn2cc(nn2)CO[C@H]1CN(C)C(=O)Nc1ccccc1C(F)(F)F | . | -14.4 | -3.4 | . | .
COc1ccccc1C(=O)NC(CCSC)C(=O)NCC(c1cccs1)N1CCOCC1 (centres undefined) | 3.3 | -0.3 | -21.7 | 0.9 | 2.2
CCOc1ccc(OCc2ccc(C(=O)OCc3ccccn3)o2)cc1 | -10.1 | 15.3 | 5.2 | -23.5 | 32.0*
Cc1cc(C)c(C)c(S(=O)(=O)N2CCNC(=O)C2)c1C | . | 19.3 | 5.3 | . | .
COc1cccc(CNC(=O)CSc2nnc3c(n2)[nH]c2ccccc23)c1 | -6.5 | -11.6 | -7.7 | -5.9 | -0.5
Cc1cc(Cl)cc(Cl)c1OCCCCN(C)C | -11.4 | -20.3 | -8.7 | -3.4 | 7.8
CSc1ncccc1C(=O)Nc1cccc(S(=O)(=O)N2CCCCCC2)c1 | . | -1.8 | -0.6 | . | .
O=C(Nc1ccc(Cl)c([N+](=O)[O-])c1)c1ccc(NCCCN2CCOCC2)c([N+](=O)[O-])c1 | 29.2 | 10.1 | -7.9 | 13.9 | 16.3
c1ccc(CC2CCN(c3ncnc4sccc34)CC2)cc1 | -7.5 | 34.3 | 5.7 | -28.5 | 37.7*
COc1cccc(-c2cc(NC=O)c3ncc(-c4cccc(C(=O)N(C)C)c4)n3c2)c1 | . | 10.0 | 6.3 | . | .
CCn1nc(C(=O)NCc2nnc3ccccn23)c2ccccc2c1=O | -3.5 | 28.7 | 7.1 | 11.0 | 4.2
Cc1cccc(N2CCN(C(=O)c3nn(C)c4c3CS(=O)(=O)c3ccccc3-4)CC2C)c1 (centres undefined) | 0.3 | 9.8 | -8.8 | -5.5 | 1.0
COc1ccccc1N1CCN(CC(O)COc2ccc3c(C)cc(=O)oc3c2)CC1 (centres undefined) | -5.7 | -77.2* | -21.9 | -19.3 | 0.3
CCc1cccc(C)c1NC(=O)Cn1cnc2c1c(=O)n(C)c(=O)n2C | 1.1 | . | -4.0 | 6.6 | 0.2
O=C(Nc1ccccc1N1CCCC1)c1ccc(Cl)cc1Cl | -3.2 | 12.4 | -6.4 | -33.4* | 3.5
COc1ccc([N+](=O)[O-])cc1NC(=S)NC(NC(=O)C(c1ccccc1)c1ccccc1)C(Cl)(Cl)Cl (centres undefined) | -7.1 | -79.9* | -18.2 | -19.1 | 7.9
CC(C)(C)NC(=O)C(c1ccncc1)N(C(=O)Cn1nnc(-c2ccc(F)cc2)n1)c1ccccc1F (centres undefined) | -3.5 | 2.6 | 3.7 | -2.2 | -0.7
CCN1CCN(c2ccc(NC(=O)c3cc(S(=O)(=O)N4CCCC4)ccc3Cl)cc2)CC1 | -12.8 | 12.1 | -0.1 | -42.0* | 2.6
COc1ccc(CCNc2ncnc3onc(C)c23)c(OC)c1 | -7.0 | . | 9.9 | -45.4* | 23.7
SMILES | D1 PAM | DRD3 antagonist | DRD3 agonist | D1 antagonist | D1 ag
O=C(Nc1nc(-c2ccc(Cl)cc2)cs1)C1CCCO1 (centres undefined) | -6.7 | 9.2 | -7.5 | -7.7 | -0.6
O=C(O)/C=C/C(=O)c1ccc2c(c1)CCc1ccccc1-2 | 0.8 | -139.4* | -80.5 | -5.3 | -1.5
CCN(CC)CCNC(=O)C(C)c1nn(CC)c(=O)c2ccccc12 (centres undefined) | 3.1 | 2.9 | 3.1 | -56.8* | 0.6
O=C(NCc1cccnc1)C(=O)NCC(c1cccnc1)N1CCN(c2ccc(F)cc2)CC1 (centres undefined) | -5.5 | . | 5.1 | 1.4 | 5.3
Cc1cc(C)c(Cn2c(C(O)c3ccccc3)nc3ccccc32)c(C)c1 (centres undefined) | -0.8 | . | -7.4 | 24.3 | 9.4
Cc1oc2ncnc(N3CCOCC3)c2c1C(=O)N1CCN(c2cccc(C(F)(F)F)c2)CC1 | 1.8 | . | -4.8 | -11.4 | -0.4
Cc1ccc(NC(=S)NC2CCN(Cc3ccccc3)CC2)cc1 | -4.8 | -61.5* | -26.6 | -64.2* | 17.1
CC(C)C[C@H](NC(=O)c1nc[nH]c1C(=O)N1CCNCC1)C(=O)OC(C)(C)C | -0.8 | -53.9* | -17.4 | 2.2 | -0.7
